Source: paper PMC5540273 (PLoS ONE, 2017)

Tests used:
Conditions in all cases: concentration: 1 μM,replicates: in singlicate; n = 1
TESK1 = system: TESK1
TGFBR1 = system: TGFBR1
TGFBR2 = system: TGFBR2
TIE1 = system: TIE1
TIE2 = system: T1, TIE2
T1 construct: gene TEK

TLK1 = system: TLK1
TLK2 = system: TLK2
TNIK = system: TNIK
TNK1 = system: TNK1
TNK2 = system: TNK2
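Further: KINOMEscan kinase panel screen.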

SMILES	%Inh (TESK1) [%]	%Inh (TGFBR1) [%]	%Inh (TGFBR2) [%]	%Inh (TIE1) [%]	%Inh (TIE2) [%]	%Inh (TLK1) [%]	%Inh (TLK2) [%]	%Inh (TNIK) [%]	%Inh (TNK1) [%]	%Inh (TNK2) [%]
CCN1CCN(CCCC(=O)Nc2n[nH]c3nc(-c4ccc(O)cc4)c(Br)cc23)CC1 [SB-731579]	0	0	0	19	0	8	0	7	34	0
C[C@@H]1CNc2c(sc3ccc4nc(-c5ccncc5)ccc4c23)C(=O)N1	0	0	48	0	0	0	0	0	22	0
O=C(NOCC1CC1)c1cc(Br)c(F)c(F)c1Nc1ccc(I)cc1Cl	0	0	0	0	16	47	0	12	0	0
Cn1ccc2ncnc(Oc3ccc(NC(=O)Nc4cccc(C(F)(F)F)c4)c(F)c3)c21	11	0	19	96.7	92.8	0	2	0	17	0
COC(=O)c1cccc(NC(=O)NC2CCN(c3ccnc(Nc4cc(OC)c(OC)c(OC)c4)n3)C2)c1 (centres unmarked) [GSK1379767]	19	0	0	19	4	14	15	0	0	4
Cn1ccc2ncnc(Oc3ccc(NC(=O)Nc4ccnc(C(F)(F)F)c4)c(Cl)c3)c21	0	0	53	76	11	6	0	0	0	0
C[C@@H]1CCN(C(=O)N2CCCC2)C[C@@H]1N(C)c1ncnc2[nH]ccc12	16	0	0	22	10	12	0	14	69	0
CCNCC(Cc1ccccc1)NC(=O)c1cc(Br)c(-c2ccnc3[nH]ccc23)s1.Cl.Cl (centres unmarked) [GSK1383280]	24	0	0	75	0	18	16	50	0	10
COc1cc2ncn(-c3cc(OCC4CCCCC4)c(C(N)=O)s3)c2cc1OC [GSK204559]	18	0	0	19	0	6	12	58	5	4
NC(=O)Nc1sc(-c2ccc(F)cc2)cc1C(N)=O [GW789449]	24	27	0	0	12	4	0	33	32	26
COc1cccc(CNC(=O)NC2CCN(c3ccnc(Nc4cc(OC)c(OC)c(OC)c4)n3)C2)c1 (centres unmarked) [GSK1379765]	40	24	0	100	0	0	0	0	0	8
NC(=O)c1ccc(-c2cc3ncnc(SCC(=O)O)c3s2)cc1	6	0	40	0	13	5	0	33	0	0
C[C@@H](Oc1cc(-n2cnc3ccc(-c4ccncc4)cc32)sc1C(N)=O)c1ccccc1Cl [GSK483724]	37	0	0	41	0	0	0	9	0	25
OCCn1cc(-c2cnc3nnn(Cc4ccc5ncccc5c4)c3n2)cn1	0	0	0	0	0	0	0	0	19	0
CNC(=O)c1ccccc1Nc1nc(Nc2cccc(CS(C)(=O)=O)c2)ncc1C.O=CO [GSK1520489]	64	81	37	95	95	22	0	62	100	98.9
CC(=O)Nc1nc2cnc(Nc3cc(NC(=O)c4cccc(CC(C)(C)C#N)c4)ccc3C)nc2s1	0	9	0	20	2	0	0	0	7	0
COc1ccc(Nc2nccc(N3CCC(NC(=O)c4cccc(C#N)c4)C3)n2)cc1 (centres unmarked) [GSK1379730]	46	0	0	16	5	0	0	0	0	11
N#Cc1cccc(C(=O)NC2CCN(c3ccnc(Nc4ccc(F)cc4)n3)C2)c1 (centres unmarked) [GSK1379708]	13	4	0	3	0	0	0	0	0	4
CCn1c(-c2nonc2N)nc2cncc(Br)c21 [SB-738004]	19	0	0	0	0	9	6	18	0	0
Cl.Cl.NC[C@H](CC1CCCCC1)NC(=O)c1ccc(-c2ccnc3[nH]ccc23)s1 [GSK1581428]	0	0	0	100	0	1	4	12	0	0
Cc1ccc(CC(=O)N2CCc3cc(-c4cn(C)c5ncnc(N)c45)ccc32)cc1 [GSK2634758]	36	0	0	89	48	0	0	1	0	42
FC(F)(F)c1cc(Br)cc(Nc2nccc(-c3cnn4ncccc34)n2)c1 [GW810578]	11	27	99.3	18	0	0	14	0	36	0
CCCC(=O)Nc1n[nH]c2ncccc12 [SB-601436]	5	0	0	0	0	0	0	0	0	0

SMILES	%Inh (TESK1) [%]	%Inh (TGFBR1) [%]	%Inh (TGFBR2) [%]	%Inh (TIE1) [%]	%Inh (TIE2) [%]	%Inh (TLK1) [%]	%Inh (TLK2) [%]	%Inh (TNIK) [%]	%Inh (TNK1) [%]	%Inh (TNK2) [%]
CN1CCN(CCCNc2nccc(-c3c(-c4ccc(F)cc4)nn4cc(C(N)=O)ccc34)n2)CC1 [GW622475]	23	92.3	77	6	0	39	0	76	0	13
CC(=O)c1c(-c2ccncc2)[nH]c(-c2ccncc2)c1C [GW493036]	25	23	25	0	1	0	0	0	0	19
CC(=O)Nc1ccc(-c2cc3ncnc(SCC(=O)O)c3s2)cc1	6	7	46	17	6	20	8	16	0	0
CS(=O)c1ccc(-c2coc3ccc(-c4n[nH]c(=O)o4)cc23)cc1 (centres unmarked)	0	24	18	0	10	35	0	0	0	0
COC(=O)c1cccc(NC(=O)NC2CCN(c3ccnc(NCc4ccc(F)cc4)n3)CC2)c1 [GSK1379860]	16	25	0	0	0	0	0	0	0	15
CS(=O)(=O)c1cccc(CNc2nc(Nc3ccc4c(c3)[C@@H]3C[C@@H]4CNC3=O)ncc2C(F)(F)F)c1	0	0	0	83	68	18	0	88	97.2	56
CCOC(=O)N1CCC(n2cnc(-c3ccc(F)cc3)c2-c2ccnc(N)n2)CC1 [SB-219952]	12	23	10	12	10	26	2	32	21	12
CC(C(=O)NC1CCN(c2ccnc(Nc3ccc(F)cc3)n2)C1)c1ccc(Cl)cc1 (centres unmarked) [GSK1379713]	26	0	0	12	0	0	0	0	0	0
COc1cccc(OC)c1C(=O)Nc1cccc(-c2nn3ccccc3c2-c2ccnc(Nc3cccc(F)c3)n2)c1 [GSK361065]	1	0	17	19	12	19	0	6	31	29
CN(c1cccc(CNc2nc(Nc3ccc4c(c3)CC(=O)N4)ncc2C(F)(F)F)c1)S(C)(=O)=O	0	0	0	75	42	16	3	75	57	67
Cc1ccc2c(-c3ccnc(Nc4ccc(C(F)(F)F)cc4)n3)cnn2n1 [GW819776]	0	21	60	0	6	18	17	9	13	0
Cc1cccc2c(-c3ccncc3)c(-c3ccc(F)cc3)nn12.Cl [GW461487]	0	8	0	0	0	10	2	7	0	9
O=C1NCCc2[nH]c(-c3ccncc3)cc21	6	33	44	0	5	31	8	35	15	0
Cc1nnc(-c2ccc3occ(-c4ccc(S(C)=O)cc4)c3n2)o1 (centres unmarked)	0	0	0	0	0	3	0	1	0	0
COc1cc(Nc2nccc(N3CCC(NC(=O)c4cccc(C#N)c4)C3)n2)cc(OC)c1OC (centres unmarked) [GSK1379751]	19	4	0	32	0	4	0	0	98.9	10
C[C@@H](Oc1cc(-n2cnc3cc(-c4ccncc4)ccc32)sc1C(N)=O)c1ccccc1Cl [GSK479719]	0	1	0	84	27	0	0	11	20	37
Cc1ccn2nc(-c3ccc(F)cc3)c(-c3ccncc3)c2c1.Cl [GW457859]	34	12	0	0	0	6	0	58	0	0
COc1cc2c(Nc3ccc(NC(=O)c4ccccc4)cc3)ncnc2cc1OCCCN1CCOCC1 [GSK301329]	37	0	0	24	0	0	0	0	56	66
Cc1cccc(-c2nc(Nc3ccncc3)c3sccc3n2)n1 [GW869641]	10		95.6	43	38	0	9	55	26	0
COc1cc2nccc(Nc3ccc(Oc4ccccc4)cc3)c2cc1OC.Cl [GI261656]	5	2	0	0	0	0	0	0	92.8	47
Cl.Nc1n[nH]c2cc(-c3ccccn3)ccc12 [GSK2189892]	22	0	0	0	0	0	0	5	0	15
c1ccc(Oc2ccc(Nc3ccnc4ccc(-c5ccccn5)cc34)cc2)cc1 [GW407034]	29	10	0	2	2	0	0	0	28	23
Cn1ccc2ncnc(Oc3ccc(NC(=O)Nc4cc(C(C)(C)C)on4)c(Cl)c3)c21	0	13	0	88	97.1	15	0	92.5	0	0

SMILES	%Inh (TESK1) [%]	%Inh (TGFBR1) [%]	%Inh (TGFBR2) [%]	%Inh (TIE1) [%]	%Inh (TIE2) [%]	%Inh (TLK1) [%]	%Inh (TLK2) [%]	%Inh (TNIK) [%]	%Inh (TNK1) [%]	%Inh (TNK2) [%]
Cn1cc(-c2cccc3c(N)c(C(N)=O)nnc23)cn1	0	0	16	6	1	2	0	5	0	0
CSc1nccc(-c2c(-c3ccc(F)cc3)ncn2CCCN2CCOCC2)n1.Cl [SB-217146]	0	0	0	0	0	0	15	0	26	0
O=C(Nc1cccc(Oc2ccc3nccn3n2)c1)Nc1cccc(C(F)(F)F)c1	11	4	0	75	5	14	0	51	26	0
CN(c1ccccc1CNc1nc(Nc2ccc3c(c2)CC(=O)N3)ncc1C(F)(F)F)S(C)(=O)=O	0	0	16	90.6	49	0	0	1	83	53
O=c1[nH]cc(-c2ccc(O)cc2)c2sc(-c3ccncc3)cc12 [GSK1033723]	0	0	0	0	89	6	0	4	0	5
Cn1ccc2ncnc(Oc3ccc(NC(=O)Nc4cccc(C(F)(F)F)c4)c(Cl)c3)c21	0	17	0	85	94.8	74	0	18	6	0
Cn1ccc2ncnc(Oc3ccc(NC(=O)Nc4cncc(C(F)(F)F)c4)c(Cl)c3)c21	0	0	0	80	92.8	5	0	0	0	0
CN1CCN(CCNc2nc3cc(Oc4ccc(NC(=O)Nc5cc(C(F)(F)F)ccc5F)cc4)ccc3[nH]2)CC1.Cl.Cl [GW768504]	0	6	4	89	60	0	2	0	30	0
Cn1ccc2ncnc(Oc3ccc(NC(=O)Nc4cnn(C(C)(C)C)c4)c(Cl)c3)c21	0	13	5	78	73	17	0	72	0	0
CCn1c(-c2nonc2N)nc2cncc(CNC3CCNCC3)c21.Cl [SB-747651]	20	10	0	5	0	0	0	0	0	8
COc1cccc(C2=C(Nc3cccc(Cl)c3)C(=O)NC2=O)c1 [SB-341556]	17	12	0	4	0	38	29	0	32	15
COC(=O)Nc1nc2cc(Oc3ccc(NC(=O)Nc4cc(C(F)(F)F)ccc4Cl)cc3)ccc2[nH]1.Cl [GW697465]	7	28	6	91.5	99.2	0	0	0	28	8
CC(C)c1nc(-c2cccc(NS(=O)(=O)c3ccccc3)c2)c(-c2ccnc(Nc3ccc4c(c3)CN(C)CC4)n2)s1 [GSK1649598]	97.5	94.1	94.8	91.5	99	41	33	93.7	100	96.2
CN(c1ccc2c(c1)nc(NCc1ccc(F)cc1)n2C)c1ccnc(Nc2ccc(CS(C)(=O)=O)cc2)n1.Cl [GW813244]	4	0	2	92.2	37	15	10	22	43	0
Cc1n[nH]c2cc(Nc3ccnc(Nc4cccc(CN5CCOCC5)c4)n3)ccc12 [GW682569]	27	54	84	45	2	9	2	25	33	10
Cc1ccc(C(=O)Nc2ccc(Oc3ccc4nc(NC(=O)C5CC5)cn4c3)c(F)c2)c(=O)n1-c1ccccc1	30	16	0	95	99.4	0	0	18	64	0
Nc1nccc(-c2ccc3c(N)n[nH]c3c2)n1 [GSK1034945]	2		0	0	0	14	0	2	0	5
Cc1ccc(Nc2ccnc(Nc3ccc4c(c3)CS(=O)(=O)C4)n2)cc1O.Cl [GW579362]	53	82	99.4	88	56	30	35	68	85	80
O=C(Nc1cccc(C(F)(F)F)c1)c1cccc(Oc2ccc3nccn3n2)c1	7	0	0	39	0	3	0	0	36	0
O=C(Nc1n[nH]c2cc(-c3ccco3)ccc12)C1CC1 [SB-737447]	0	6	0	17	3	20	0	65	0	0
C[C@@H]1CNc2c(sc3ccc4nc(-c5ccc(O)cc5)ccc4c23)C(=O)N1	8	1	60	0	25	24	0	42	14	0
